# According to paper PMC7862700, “An all-to-all approach to the identification of sequence-specific readers for epigenetic DNA modifications on cytosine”:
# What was measured:
# Test in all cases: DAPPL (digital affinity profiling via proximity ligation, sequencing); 10 mM Tris-HCl pH 7.5, 50 mM NaCl, 1 mM DTT, 4% glycerol, room temperature, 30 min; GST-TFs on glutathione beads, 16-mer random dsDNA library, 0.1% formaldehyde crosslink after washing; high values mean tight binding
# FEV = molecular target: T1, FEV (Homo sapiens, UniProt Q99581 1-238); conditions: protein: recombinant; tags: N-terminal GST; dsDNA, one strand shown
# T1 sequence: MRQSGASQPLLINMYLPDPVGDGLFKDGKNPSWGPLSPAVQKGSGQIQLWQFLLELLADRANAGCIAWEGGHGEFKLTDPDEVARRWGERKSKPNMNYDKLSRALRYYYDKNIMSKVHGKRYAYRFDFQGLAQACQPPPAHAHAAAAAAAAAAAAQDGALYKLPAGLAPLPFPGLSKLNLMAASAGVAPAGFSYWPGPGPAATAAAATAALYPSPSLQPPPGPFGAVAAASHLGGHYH
# How it was run: (§1)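 Sequencing on an Illumina NextSeq500 followed washing, crosslinking with 0.1% formaldehyde, proximity ligation (BsaI/T4 ligase, 1 h, 37 °C) and PCR amplification of pools that had been incubated for 30 min at room temperature with 200 nmole of a random double-stranded 16-mer DNA library in Tris/NaCl/DTT/glycerol buffer. Each pool held DNA-barcoded human transcription factors, expressed in yeast as GST fusions and captured on glutathione beads, plus a tag-only sample. Binding signal is a hexamer's read frequency for a factor divided by its frequency in the tag-only sample.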
# ETV5 = ETV5 (Homo sapiens, UniProt P41161 1-510); conditions: protein: recombinant; tags: N-terminal GST; dsDNA, one strand shown
# Chain of ETV5 (P41161 whole entry): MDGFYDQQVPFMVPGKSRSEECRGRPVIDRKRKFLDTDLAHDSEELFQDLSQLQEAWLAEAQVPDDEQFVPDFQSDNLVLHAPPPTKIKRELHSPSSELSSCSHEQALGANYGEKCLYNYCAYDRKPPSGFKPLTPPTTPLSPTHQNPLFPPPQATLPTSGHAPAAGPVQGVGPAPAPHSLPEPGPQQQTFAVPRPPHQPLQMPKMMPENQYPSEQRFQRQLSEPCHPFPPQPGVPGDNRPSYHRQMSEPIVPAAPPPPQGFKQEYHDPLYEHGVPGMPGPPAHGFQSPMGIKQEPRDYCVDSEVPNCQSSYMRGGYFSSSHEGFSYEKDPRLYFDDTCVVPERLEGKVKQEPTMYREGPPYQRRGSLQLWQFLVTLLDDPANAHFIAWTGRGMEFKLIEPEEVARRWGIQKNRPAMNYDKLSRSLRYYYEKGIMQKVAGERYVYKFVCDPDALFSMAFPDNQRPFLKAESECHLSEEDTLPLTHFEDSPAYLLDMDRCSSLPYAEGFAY
# How it was run: as §1
# HSF1 = HSF1 (Homo sapiens, UniProt Q00613 1-529); conditions: protein: recombinant; tags: N-terminal GST; chain copies: 3; dsDNA, one strand shown
# Chain of HSF1 (Q00613 whole entry): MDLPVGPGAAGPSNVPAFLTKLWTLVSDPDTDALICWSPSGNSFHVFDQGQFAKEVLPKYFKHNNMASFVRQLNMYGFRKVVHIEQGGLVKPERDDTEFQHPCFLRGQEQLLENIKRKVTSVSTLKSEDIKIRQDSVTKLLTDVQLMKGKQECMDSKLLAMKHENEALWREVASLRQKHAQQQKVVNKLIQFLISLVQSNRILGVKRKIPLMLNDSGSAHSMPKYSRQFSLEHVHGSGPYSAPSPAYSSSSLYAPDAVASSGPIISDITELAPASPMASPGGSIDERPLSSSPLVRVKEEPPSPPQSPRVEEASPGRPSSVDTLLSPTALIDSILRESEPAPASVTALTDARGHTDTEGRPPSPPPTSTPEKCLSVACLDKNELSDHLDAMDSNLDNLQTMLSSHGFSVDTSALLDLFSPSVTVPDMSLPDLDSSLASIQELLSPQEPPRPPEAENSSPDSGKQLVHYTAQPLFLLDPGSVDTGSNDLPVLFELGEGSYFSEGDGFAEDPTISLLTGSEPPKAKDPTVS
# How it was run: as §1
# SPIC = molecular target: T2, SPIC (Homo sapiens, UniProt Q8N5J4 1-248); conditions: protein: recombinant; tags: N-terminal GST; dsDNA, one strand shown
# T2 sequence: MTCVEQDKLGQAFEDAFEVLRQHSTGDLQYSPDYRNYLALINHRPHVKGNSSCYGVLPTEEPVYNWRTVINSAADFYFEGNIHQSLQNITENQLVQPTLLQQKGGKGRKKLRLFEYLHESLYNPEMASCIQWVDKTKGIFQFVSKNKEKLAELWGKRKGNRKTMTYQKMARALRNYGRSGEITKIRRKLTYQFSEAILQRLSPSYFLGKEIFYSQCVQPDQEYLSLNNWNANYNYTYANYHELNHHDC
# How it was run: as §1
# ELF4 = ELF4 (Homo sapiens, UniProt Q99607 1-663); conditions: protein: recombinant; tags: N-terminal GST; dsDNA, one strand shown
# Chain of ELF4 (Q99607 whole entry): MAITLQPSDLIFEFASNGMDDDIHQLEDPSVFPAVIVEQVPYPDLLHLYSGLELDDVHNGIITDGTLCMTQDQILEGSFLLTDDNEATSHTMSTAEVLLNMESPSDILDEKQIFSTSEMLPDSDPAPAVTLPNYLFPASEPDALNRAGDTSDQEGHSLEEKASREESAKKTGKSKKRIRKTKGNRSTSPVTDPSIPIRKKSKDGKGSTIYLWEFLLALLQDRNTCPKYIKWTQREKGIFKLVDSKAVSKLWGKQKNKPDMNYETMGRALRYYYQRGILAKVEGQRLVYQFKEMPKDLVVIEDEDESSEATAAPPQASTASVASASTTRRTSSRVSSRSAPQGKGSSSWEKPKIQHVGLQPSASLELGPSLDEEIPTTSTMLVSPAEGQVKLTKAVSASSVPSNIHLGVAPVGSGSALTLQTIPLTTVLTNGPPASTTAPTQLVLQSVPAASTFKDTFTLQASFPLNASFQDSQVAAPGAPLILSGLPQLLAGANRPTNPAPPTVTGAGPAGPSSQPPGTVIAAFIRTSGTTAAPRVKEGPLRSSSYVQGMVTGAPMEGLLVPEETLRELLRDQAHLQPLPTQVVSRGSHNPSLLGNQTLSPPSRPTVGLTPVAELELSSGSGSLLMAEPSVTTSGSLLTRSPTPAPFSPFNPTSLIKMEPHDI
# How it was run: as §1
# ELK4 = molecular target: T3, ELK4 (Homo sapiens, UniProt P28324-2 1-405); conditions: protein: recombinant; tags: N-terminal GST; dsDNA, one strand shown
# T3 sequence: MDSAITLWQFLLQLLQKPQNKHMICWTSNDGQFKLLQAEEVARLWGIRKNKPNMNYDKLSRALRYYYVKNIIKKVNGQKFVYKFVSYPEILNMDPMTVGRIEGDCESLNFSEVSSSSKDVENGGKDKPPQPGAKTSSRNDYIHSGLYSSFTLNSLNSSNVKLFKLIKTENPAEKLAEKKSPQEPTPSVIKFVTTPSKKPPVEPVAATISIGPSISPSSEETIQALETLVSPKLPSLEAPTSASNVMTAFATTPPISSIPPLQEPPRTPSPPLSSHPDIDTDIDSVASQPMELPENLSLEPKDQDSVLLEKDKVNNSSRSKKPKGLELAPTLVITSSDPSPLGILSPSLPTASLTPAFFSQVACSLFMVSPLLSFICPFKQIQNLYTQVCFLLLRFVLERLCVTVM
# How it was run: as §1
# ETV2 = molecular target: T4, ETV2 (Homo sapiens, UniProt O00321 1-342); conditions: protein: recombinant; tags: N-terminal GST; dsDNA, one strand shown
# T4 sequence: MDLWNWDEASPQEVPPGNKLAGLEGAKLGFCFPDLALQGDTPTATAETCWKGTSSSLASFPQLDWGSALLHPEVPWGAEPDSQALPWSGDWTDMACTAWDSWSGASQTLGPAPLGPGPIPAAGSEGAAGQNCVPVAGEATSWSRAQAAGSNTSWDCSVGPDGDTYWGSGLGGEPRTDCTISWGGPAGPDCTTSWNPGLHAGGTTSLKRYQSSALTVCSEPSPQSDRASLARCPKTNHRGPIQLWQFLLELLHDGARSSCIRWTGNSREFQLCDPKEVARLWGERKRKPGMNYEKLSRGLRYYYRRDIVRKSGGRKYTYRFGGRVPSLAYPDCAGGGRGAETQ
# How it was run: as §1
# ELF3 = molecular target: T5, ELF3 (Homo sapiens, UniProt P78545 1-371); conditions: protein: recombinant; tags: N-terminal GST; dsDNA, one strand shown
# T5 sequence: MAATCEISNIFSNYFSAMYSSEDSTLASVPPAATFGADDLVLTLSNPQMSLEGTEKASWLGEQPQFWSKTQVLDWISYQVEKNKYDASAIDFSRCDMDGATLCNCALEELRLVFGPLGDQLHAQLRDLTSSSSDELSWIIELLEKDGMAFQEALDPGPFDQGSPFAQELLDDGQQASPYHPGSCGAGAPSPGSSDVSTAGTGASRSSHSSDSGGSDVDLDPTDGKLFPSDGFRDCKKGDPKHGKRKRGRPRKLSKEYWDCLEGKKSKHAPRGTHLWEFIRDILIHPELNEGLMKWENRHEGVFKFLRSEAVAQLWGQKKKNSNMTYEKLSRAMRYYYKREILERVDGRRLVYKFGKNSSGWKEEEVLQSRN
# How it was run: as §1
# ETV1 = ETV1 (Homo sapiens, UniProt P50549 1-477); conditions: protein: recombinant; tags: N-terminal GST; dsDNA, one strand shown
# Chain of ETV1 (P50549 whole entry): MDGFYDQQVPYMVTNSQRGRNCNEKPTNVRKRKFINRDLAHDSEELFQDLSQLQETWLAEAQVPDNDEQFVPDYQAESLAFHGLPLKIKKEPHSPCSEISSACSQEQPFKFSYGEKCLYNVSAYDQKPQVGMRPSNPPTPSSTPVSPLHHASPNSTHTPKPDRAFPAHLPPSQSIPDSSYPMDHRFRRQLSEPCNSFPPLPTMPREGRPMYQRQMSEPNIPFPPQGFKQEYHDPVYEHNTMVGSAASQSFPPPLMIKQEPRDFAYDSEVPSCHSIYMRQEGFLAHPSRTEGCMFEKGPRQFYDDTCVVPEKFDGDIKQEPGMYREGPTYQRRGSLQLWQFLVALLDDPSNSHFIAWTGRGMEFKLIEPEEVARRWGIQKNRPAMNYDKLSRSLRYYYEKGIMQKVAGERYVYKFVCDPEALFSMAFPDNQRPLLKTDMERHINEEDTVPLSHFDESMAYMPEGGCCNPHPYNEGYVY
# How it was run: as §1
# ERF = molecular target: T6, ERF (Homo sapiens, UniProt P50548 1-548); conditions: protein: recombinant; tags: N-terminal GST; dsDNA, one strand shown
# T6 sequence: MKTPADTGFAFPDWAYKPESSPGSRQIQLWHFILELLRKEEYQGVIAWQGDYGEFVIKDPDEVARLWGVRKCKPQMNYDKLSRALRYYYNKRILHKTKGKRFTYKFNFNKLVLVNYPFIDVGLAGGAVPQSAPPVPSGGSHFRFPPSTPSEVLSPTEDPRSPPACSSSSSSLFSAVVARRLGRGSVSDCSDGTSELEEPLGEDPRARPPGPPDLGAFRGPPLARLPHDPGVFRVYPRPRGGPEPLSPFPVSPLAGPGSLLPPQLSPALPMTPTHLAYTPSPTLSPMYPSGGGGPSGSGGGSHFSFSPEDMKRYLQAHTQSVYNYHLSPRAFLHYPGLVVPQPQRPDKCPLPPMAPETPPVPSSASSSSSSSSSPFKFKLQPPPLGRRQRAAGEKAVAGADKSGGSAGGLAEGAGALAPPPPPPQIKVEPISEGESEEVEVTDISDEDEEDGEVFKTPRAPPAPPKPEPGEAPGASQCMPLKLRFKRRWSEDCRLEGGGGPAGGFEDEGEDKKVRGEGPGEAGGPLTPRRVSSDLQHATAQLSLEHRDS
# How it was run: as §1
# ETV3L = molecular target: T7, ETV3L (Homo sapiens, UniProt Q6ZN32 1-361); conditions: protein: recombinant; tags: N-terminal GST; dsDNA, one strand shown
# T7 sequence: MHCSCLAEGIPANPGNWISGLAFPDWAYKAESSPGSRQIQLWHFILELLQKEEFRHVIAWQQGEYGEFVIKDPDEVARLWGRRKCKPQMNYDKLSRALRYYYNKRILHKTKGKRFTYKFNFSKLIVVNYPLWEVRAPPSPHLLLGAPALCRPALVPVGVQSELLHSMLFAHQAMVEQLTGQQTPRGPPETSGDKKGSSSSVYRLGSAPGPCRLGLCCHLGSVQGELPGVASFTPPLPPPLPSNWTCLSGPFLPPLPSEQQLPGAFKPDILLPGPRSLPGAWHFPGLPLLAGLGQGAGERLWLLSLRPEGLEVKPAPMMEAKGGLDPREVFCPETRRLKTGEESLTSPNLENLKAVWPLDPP
# How it was run: as §1
# ETS2 = molecular target: T8, ETS2 (Homo sapiens, UniProt P15036 1-469); conditions: protein: recombinant; tags: N-terminal GST; dsDNA, one strand shown
# T8 sequence: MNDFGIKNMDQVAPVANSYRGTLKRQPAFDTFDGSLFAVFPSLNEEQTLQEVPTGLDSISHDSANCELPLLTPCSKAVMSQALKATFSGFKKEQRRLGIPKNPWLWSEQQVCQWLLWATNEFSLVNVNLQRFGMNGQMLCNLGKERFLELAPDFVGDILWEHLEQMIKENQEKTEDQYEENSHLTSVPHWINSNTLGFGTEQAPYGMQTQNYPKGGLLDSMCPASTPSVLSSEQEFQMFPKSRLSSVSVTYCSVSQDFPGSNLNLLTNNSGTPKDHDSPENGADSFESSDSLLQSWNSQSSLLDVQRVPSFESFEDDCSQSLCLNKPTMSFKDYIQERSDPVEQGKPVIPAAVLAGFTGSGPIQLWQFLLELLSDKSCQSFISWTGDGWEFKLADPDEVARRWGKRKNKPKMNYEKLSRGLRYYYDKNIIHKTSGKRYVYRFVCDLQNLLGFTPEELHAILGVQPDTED
# How it was run: as §1
# SPDEF = molecular target: T9, SPDEF (Homo sapiens, UniProt O95238 1-335); conditions: protein: recombinant; tags: N-terminal GST; dsDNA, one strand shown
# T9 sequence: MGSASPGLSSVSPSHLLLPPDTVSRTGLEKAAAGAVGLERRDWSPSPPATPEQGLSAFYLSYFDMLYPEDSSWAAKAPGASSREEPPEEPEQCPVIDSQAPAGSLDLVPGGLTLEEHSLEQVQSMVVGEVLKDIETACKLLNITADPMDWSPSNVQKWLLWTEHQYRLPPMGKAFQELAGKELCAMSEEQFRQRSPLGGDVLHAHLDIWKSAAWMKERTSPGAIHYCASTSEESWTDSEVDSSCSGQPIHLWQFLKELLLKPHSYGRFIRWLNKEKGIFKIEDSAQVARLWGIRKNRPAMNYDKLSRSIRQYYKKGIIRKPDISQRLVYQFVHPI
# How it was run: as §1
# ETV7 = molecular target: T10, ETV7 (Homo sapiens, UniProt Q9Y603 1-341); conditions: protein: recombinant; tags: N-terminal GST; dsDNA, one strand shown
# T10 sequence: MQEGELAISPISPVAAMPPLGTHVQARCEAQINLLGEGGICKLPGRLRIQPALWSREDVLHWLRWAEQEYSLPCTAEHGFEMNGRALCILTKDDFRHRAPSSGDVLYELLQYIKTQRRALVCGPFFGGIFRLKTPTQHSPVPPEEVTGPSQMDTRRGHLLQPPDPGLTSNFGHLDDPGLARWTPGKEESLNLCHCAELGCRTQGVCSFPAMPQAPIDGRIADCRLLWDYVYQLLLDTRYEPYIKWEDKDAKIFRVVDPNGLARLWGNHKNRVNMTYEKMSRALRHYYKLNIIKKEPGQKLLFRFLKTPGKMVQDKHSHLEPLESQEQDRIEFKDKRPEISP
# How it was run: as §1
# ELF5 = molecular target: T11, ELF5 (Homo sapiens, UniProt Q9UKW6-2 1-255); conditions: protein: recombinant; tags: N-terminal GST; dsDNA, one strand shown
# T11 sequence: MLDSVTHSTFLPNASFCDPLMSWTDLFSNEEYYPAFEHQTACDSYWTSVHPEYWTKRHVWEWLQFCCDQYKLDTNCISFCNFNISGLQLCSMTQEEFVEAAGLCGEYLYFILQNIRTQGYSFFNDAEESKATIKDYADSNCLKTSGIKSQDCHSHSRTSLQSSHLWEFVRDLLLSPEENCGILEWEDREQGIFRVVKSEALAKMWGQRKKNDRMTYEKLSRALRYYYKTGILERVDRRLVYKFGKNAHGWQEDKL
# How it was run: as §1
# ETV3 = molecular target: T12, ETV3 (Homo sapiens, UniProt P41162-2 1-143); conditions: protein: recombinant; tags: N-terminal GST; dsDNA, one strand shown
# T12 sequence: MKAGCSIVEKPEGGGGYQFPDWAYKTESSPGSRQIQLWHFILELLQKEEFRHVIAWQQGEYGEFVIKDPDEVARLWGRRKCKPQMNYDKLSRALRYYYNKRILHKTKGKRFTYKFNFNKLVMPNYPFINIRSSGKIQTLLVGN
# How it was run: as §1
# ETV6 = ETV6 (Homo sapiens, UniProt P41212 1-452); conditions: protein: recombinant; tags: N-terminal GST; dsDNA, one strand shown
# Chain of ETV6 (P41212 whole entry): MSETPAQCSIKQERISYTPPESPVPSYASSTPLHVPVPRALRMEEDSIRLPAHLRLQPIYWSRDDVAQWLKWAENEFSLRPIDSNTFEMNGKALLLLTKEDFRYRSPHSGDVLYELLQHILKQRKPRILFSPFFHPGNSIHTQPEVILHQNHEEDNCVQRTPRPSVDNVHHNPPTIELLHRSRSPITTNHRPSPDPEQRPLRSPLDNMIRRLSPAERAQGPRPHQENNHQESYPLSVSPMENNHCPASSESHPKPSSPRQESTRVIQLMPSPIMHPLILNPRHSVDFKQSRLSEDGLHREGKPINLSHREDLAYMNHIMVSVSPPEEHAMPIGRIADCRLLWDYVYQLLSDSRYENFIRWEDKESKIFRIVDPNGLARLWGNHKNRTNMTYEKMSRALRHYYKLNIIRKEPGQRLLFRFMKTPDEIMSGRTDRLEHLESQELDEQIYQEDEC
# How it was run: as §1
sequence,measurement,setting,value
AACACG,binding signal,FEV,"1.19 fold enrichment (6-mer frequency, TF over GST control)"
same,binding signal,ETV5,"1.25 fold enrichment (6-mer frequency, TF over GST control)"
same,binding signal,HSF1,"1.02 fold enrichment (6-mer frequency, TF over GST control)"
same,binding signal,SPIC,"1.33 fold enrichment (6-mer frequency, TF over GST control)"
same,binding signal,ELF4,"1.24 fold enrichment (6-mer frequency, TF over GST control)"
same,binding signal,ELK4,"1.22 fold enrichment (6-mer frequency, TF over GST control)"
same,binding signal,ETV2,"1.07 fold enrichment (6-mer frequency, TF over GST control)"
same,binding signal,ELF3,"1.19 fold enrichment (6-mer frequency, TF over GST control)"
same,binding signal,ETV1,"1.24 fold enrichment (6-mer frequency, TF over GST control)"
same,binding signal,ERF,"1.14 fold enrichment (6-mer frequency, TF over GST control)"
same,binding signal,ETV3L,"1.15 fold enrichment (6-mer frequency, TF over GST control)"
same,binding signal,ETS2,"1.25 fold enrichment (6-mer frequency, TF over GST control)"
same,binding signal,SPDEF,"1.22 fold enrichment (6-mer frequency, TF over GST control)"
same,binding signal,ETV7,"1.13 fold enrichment (6-mer frequency, TF over GST control)"
same,binding signal,ELF5,"1.22 fold enrichment (6-mer frequency, TF over GST control)"
same,binding signal,ETV3,"1.3 fold enrichment (6-mer frequency, TF over GST control)"
same,binding signal,ETV6,"1.23 fold enrichment (6-mer frequency, TF over GST control)"
